Experimental data published in PubChem BioAssay AID588651 (The Scripps Research Institute Molecular Screening Center, 2011).
Unmarked numbers belong to inactive results. Activity calls are given as the source filed them. Rule as the data show it: active = inhibition above about 65%; inactive = the rest.

The compounds below were run on Fam108b (assay: Fam108b inhibitors and proteome off-target selectivity – biochemical, gel-based ABPP, recombinant soluble Fam108b, HTS hits, complex proteome, late-stage follow-up (AID 588651;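 also: Fam108b spiked into mouse brain membrane proteome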)). Conditions: FP-rhodamine labeling in proteome, at 20 µM, stronger effect = higher value.

Row | Structure (SMILES) | inhibition
1 | O=C(NCC1CC1)c1ccc(Nc2nc3ccc(Br)cc3[nH]2)cc1 | 0%
2 | COc1ccc2oc(=O)c(-c3csc(Nc4cccc(O)c4)n3)cc2c1 | 0%
3 | COc1cccc2c1C(=O)c1c(O)c3c(c(O)c1C2=O)C[C@@](O)(C(=O)CO)C[C@@H]3O[C@H]1C[C@H](N)[C@H](O)[C@H](C)O1 | 0%
4 | O=S(=O)(c1cc(O)ccc1O)c1cccc2c(S(=O)(=O)c3cc(O)ccc3O)cccc12 | 10%
5 | Cc1ccc(S(=O)(=O)/N=C2\C=C(Nc3cccc(C(=O)O)c3)C(=O)c3ccccc32)cc1 | 0%
6 | Fc1ccc2nc(Nc3nc4cc5c(cc4s3)OCO5)sc2c1 | 0%
7 | O=C(Nc1ccc2[nH]c(=S)sc2c1)Nc1ccccc1F | 20%
8 | O=C(NN=Cc1ccc(O)cc1)c1cccc(NN=Cc2ccc(O)cc2)c1 | 60%
9 | O=C1NC(=S)/C(=C\c2ccc(-c3ccccc3Cl)o2)S1 | 0%
10 | Cc1ccc(C)c(-n2c3nc(=O)[nH]c(=O)c-3cc3cc([N+](=O)[O-])ccc32)c1 | 0%
11 | O=C(O)c1ccc(S(=O)(=O)/N=C2\C=C(Nc3ccccc3F)C(=O)c3ccccc32)cc1 | 0%
12 | Oc1oc(-c2ccccc2Br)nc1C=Nc1ccccn1 | 90% (active)
13 | Oc1cccc2cc3cccc(O)c3c(O)c12 | 85% (active)
14 | Cc1c(O)ccc(C=NNc2nc(-c3cccnc3)nc3ccccc23)c1O | 85% (active)
15 | O=C1C(Cl)=C(Nc2ccc3cn[nH]c3c2)C(=O)c2ccccc21 | 0%
16 | O=c1cc(-c2ccc(O)c(-c3c(O)cc(O)c4c(=O)cc(-c5ccc(O)cc5)oc34)c2)oc2cc(O)cc(O)c12 | 95% (active)
17 | COc1ccc(C=NNC(=O)c2ccc(O)cc2)cc1CN1CCCc2ccccc21 | 40%
18 | Oc1ccc(C=NNc2ccnc3cc(Cl)ccc23)cc1O | 65% (active)
19 | Nc1cc(C(=O)O)c(N)c2c1C(=O)c1ccccc1C2=O | 0%
